Gli-Sufu antag = Gli-Sufu pathway antagonism. AID 588413. actives 0.74% (n = 340,000). inhibition, % at 5 µM. Sufu-KO-LIGHT fibroblasts, Gli luciferase reporter luminescence;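 active = inhibition above about 55%, limit read from the data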;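 note: 0% = DMSO-treated cells and 100% = wells with medium but no cells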
CSC inhib = blocks cancer stem cells; cancer stem cell-like cells viability, luminescence; inhibition, % at 7.5 µM; actives 1.1% (n = 300,000); in the data active = inhibition above about 75%; tested in HMLE shEcad cells
NR3A LBD binder = modulates the human NR3A ligand-binding domain; actives 2.5% (n = 340,000); Tm shift relative to glycine control, % at 25 µM; AID 1259313; NR3A LBD differential scanning fluorimetry, Tm shift; 0% = protein alone, 100% = glycine-bound protein;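 active = melting temperature shift of at least 10% of the positive control shift, at one fixed dose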
Mdm2-MdmX inh = disrupts the human Mdm2-MdmX interaction; O15151+Q00987; SaOS-2 split-luciferase Mdm2/MdmX complementation, luminescence; inhibition, % at 8 µM; actives 3% (n = 330,000);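 active = inhibition of at least 50% at 8 µM in the primary screen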
Target sequence (O15151 whole entry, looked up): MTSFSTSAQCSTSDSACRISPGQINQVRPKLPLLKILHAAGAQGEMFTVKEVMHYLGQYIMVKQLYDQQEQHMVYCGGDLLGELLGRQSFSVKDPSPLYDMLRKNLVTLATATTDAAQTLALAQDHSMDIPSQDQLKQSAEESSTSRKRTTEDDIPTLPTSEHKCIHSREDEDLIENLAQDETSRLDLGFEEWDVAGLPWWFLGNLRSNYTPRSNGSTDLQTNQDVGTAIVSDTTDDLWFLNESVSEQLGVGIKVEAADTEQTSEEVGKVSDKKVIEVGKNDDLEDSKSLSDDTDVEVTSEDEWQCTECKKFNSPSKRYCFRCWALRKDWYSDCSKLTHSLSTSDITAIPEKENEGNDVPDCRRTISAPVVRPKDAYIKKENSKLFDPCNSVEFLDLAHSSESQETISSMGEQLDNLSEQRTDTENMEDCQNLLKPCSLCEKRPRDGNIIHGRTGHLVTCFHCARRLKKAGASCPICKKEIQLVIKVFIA
Target sequence (Q00987 whole entry, looked up): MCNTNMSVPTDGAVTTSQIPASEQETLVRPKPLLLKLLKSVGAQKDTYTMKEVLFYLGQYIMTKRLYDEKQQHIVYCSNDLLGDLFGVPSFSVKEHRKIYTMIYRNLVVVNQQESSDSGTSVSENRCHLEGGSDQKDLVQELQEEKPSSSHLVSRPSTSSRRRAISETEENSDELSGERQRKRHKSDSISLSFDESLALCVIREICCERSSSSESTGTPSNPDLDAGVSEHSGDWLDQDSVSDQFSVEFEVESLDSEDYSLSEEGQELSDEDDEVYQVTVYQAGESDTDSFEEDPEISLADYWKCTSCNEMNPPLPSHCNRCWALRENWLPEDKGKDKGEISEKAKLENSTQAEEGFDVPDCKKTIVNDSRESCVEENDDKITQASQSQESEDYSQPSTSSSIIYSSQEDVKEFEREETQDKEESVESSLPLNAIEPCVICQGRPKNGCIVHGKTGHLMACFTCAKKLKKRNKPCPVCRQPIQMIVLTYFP
Beta cell apopt = beta cell apoptosis inhibition; actives 0.8% (n = 300,000); INS-1E cytokine-induced death, ATP luminescence, 48 h; percent of positive-control rescue, neutral wells zero; protection from apoptosis, % (no concentration beside the values); AID 435005;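 active = Every replicate reaches about 75%, or at least half do and their mean reaches it too, limit read from the data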;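 note: 0% = cytokine-treated negative control wells and 100% = positive control rescue; higher means more ATP so stronger rescue from cytokine killing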
MPTP inh = permeability transition pore inhibition | isolated mouse mitochondria, Ca2+ swelling absorbance, 30 min | inhibition, % at 10 µM | AID 602449 | actives 1.4% (n = 360,000);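 active = inhibition of 50% or more, scaled per plate between neutral and stimulator controls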;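 note: 0% = DMSO wells given calcium and 100% = 1 mM EGTA wells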
The depositor's hits bear a star; · = not tested or not shown. In the library only some 6.6% were active in any assay of this set; here they are far more common.

SMILES	Gli-Sufu antag	CSC inhib	NR3A LBD binder	Mdm2-MdmX inh	Beta cell apopt	MPTP inh
C[C@H]1COc2cccc(N3CCC[C@@H]3CO)c2S(=O)(=O)N1	·	·	·	·	·	1
N#CCC(=O)N/N=C/c1cc(Br)ccc1OCc1cccc2ccccc12	4	39	20*	39	11	0
Cc1ccc(S(=O)(=O)N[C@H](C(=O)NC2CCC(C)CC2)C(C)C)cc1 (stereo partly specified)	-4	-10	0	19	4	-2
CCCCCOc1ccc(OC(=O)c2ccncc2)cc1	33	93*	0	5	11	1
COc1ccccc1C(=O)NNC(=O)c1cc2ccccc2cc1O	·	·	·	·	·	2
COC(=O)COc1cccc(NS(=O)(=O)c2ccc(NC(C)=O)cc2)c1	-10	-5	14*	-22	-3	2
Cc1ccc(N(C)S(=O)(=O)c2c[nH]c3ccc([N+](=O)[O-])cc23)cc1	-29	·	117*	39	·	17
Cn1cc(Br)c(C(=O)n2cc(Br)cn2)n1	-3	6	1	6	-5	-1
Cc1cccc(-n2c(C)cc(/C=N/n3cnnc3)c2C)c1	5	-8	0	-3	111*	5
CCOC(=O)C1=C(C)OC(N)=C(C#N)C1c1ccsc1 (stereo unspecified)	-2	·	11*	16	3	-3
O=[N+]([O-])c1cc(Cl)ccc1NCCNc1ncc(C(F)(F)F)cc1Cl	28	3	14*	-1	9	1
O=c1[nH]c2cc([N+](=O)[O-])ccc2c2ccc([N+](=O)[O-])cc12	1	·	13*	·	·	0
COc1ccccc1CNc1ccc(CNc2ncn[nH]2)cc1	-6	1	-1	5	-1	1
COC(=O)c1sc(NC(=O)CC(C)C)c(C(=O)OC)c1C	4	-3	21*	25	-4	2
O=C(O)c1ccc(-c2noc(-c3cccc(C(F)(F)F)c3)n2)cc1	-3	-10	13*	-4	-15	0
CN(C)c1ccc(-c2cc([C@H]3[C@@H]4C=CCC[C@@]4(C)C(=O)N3Cc3ccccc3)ccc2F)cc1	12	104*	-11	31	-1	0
COc1ccc(C(C[N+](=O)[O-])C2(c3ccc(OC)c(OC)c3)C(=O)c3ccccc3C2=O)cc1 (stereo unspecified)	-22	89*	0	·	-2	2
COc1ccc(OC)c(/C=C2\S/C(=N/NC(=O)c3ccc4ccccc4c3)NC2=O)c1	5	106*	17*	·	0	11
COc1ccccc1OCc1ccc(C(=O)NCc2cccnc2)o1	-1	1	1	6	-3	-1
COc1ccc(-n2c(SCC(=O)Nc3ccc(Cl)cc3)nc(O)c(Cc3ccccc3)c2=O)cc1	-9	-2	10*	22	-2	13
Cc1nnc2ccc(-c3ccc(NS(=O)(=O)c4ccc(F)cc4F)cc3)nn12	2	7	1	18	-1	-2
NC(=O)c1nsc(C(=O)N(CC(=O)NC2CCCC2)c2cnc3ccccc3c2)c1N	·	3	·	9	-2	·
COC(CNC(=O)CN1CCN(Cc2ccc(F)cc2Cl)C1=O)OC	-11	59	-1	-4	-4	1
Cc1ccc(/C=N/NC(=O)c2nnn(-c3nonc3N)c2C(C)C)s1	-10	-6	11*	11	-6	-1
CCOC(=O)c1cccc(NC(=O)Nc2ccc(OCC)cc2)c1	-84	10	20*	-51	-1	12
SMILES	Gli-Sufu antag	CSC inhib	NR3A LBD binder	Mdm2-MdmX inh	Beta cell apopt	MPTP inh
CC1CC(C)CN(CCCNC(=O)c2cc3c(s2)-c2ccccc2OC3)C1 (stereo unspecified)	27	28	-4	38	5	1
O=S(=O)(NCc1ccc(F)cc1)c1ccc(-c2cnc(C3CC3)o2)cc1	·	50	0	32	2	-2
COc1ccc(-n2ncc3c(N4CCN(c5cc(C)ccc5C)CC4)ncnc32)cc1	-11	9	0	3	6	4
Cc1cc2cc(CN(Cc3ccco3)C(=S)NCC3CCCO3)c(=O)[nH]c2cc1C (stereo unspecified)	3	-6	3	5	-1	2
O=C(Nc1cccc(Cl)c1)c1ccc2ncsc2c1	-64	·	34*	-18	·	0
Cc1cccc(OCC(=O)Nc2ccc(C(=O)NCc3cccnc3)cc2)c1	·	47	·	13	113*	·
CCNC(=O)NC(=O)c1csc([N+](=O)[O-])c1	-3	-10	-1	-2	-4	3
CCC(C(=O)O/N=C(\N)c1ccccc1)c1ccccc1 (stereo unspecified)	-8	-5	1	35	·	0
CC(C)Oc1cccc(C(=O)NC(=S)NCc2cccnc2)c1	7	6	2	6	-2	0
CN(C)CCCNC(=O)c1ccc(-c2cc3nc(NCc4cccnc4)n(C)c(=O)c3s2)cc1	·	·	·	·	·	0
CCn1cc(C(=O)N2CCCC(N3CCN(c4ccccc4C)CC3)C2)cn1 (stereo unspecified)	7	4	-3	10	-2	0
COc1cc2ncnc(NCc3ccccc3)c2cc1OC	6	38	-1	33	-17	-2
CN1CCN(c2oc(-c3ccccc3F)nc2S(=O)(=O)c2ccc(Cl)cc2)CC1	16	2	10*	24	·	0
COC(=O)C[C@H]1c2cc(F)ccc2S(=O)(=O)N1c1ccc(N(C)C)cc1	2	-7	-2	19	5	1
Cc1ccc(OCC(=O)Nc2ccccc2-c2ccccc2NC(=O)COc2ccc(C)cc2)cc1	5	31	-1	17	6	1
COc1ccc(NC(=O)C2CC(=O)N(CCc3ccc(Cl)cc3)C2)cc1 (stereo unspecified)	6	-15	12*	-7	7	1
CNC(=S)NNC(=O)c1cccc(C(F)(F)F)c1	4	-7	0	1	-5	-3
CCc1cccc(NC(=O)C2CCN(c3ncnc4sc(C)c(C)c34)CC2)c1	5	37	-4	17	4	2
CC(OC(=O)C1=COCCO1)C(=O)NC1(C#N)CCCCC1 (stereo unspecified)	2	-1	11*	19	-8	-1
CC(C)CNC(=O)Nc1ccc(F)c(Cl)c1	-33	-2	-1	-3	-1	36
Cc1ccc(C(=O)N2CCOCC2)cc1S(=O)(=O)N1CCOCC1	-5	-6	12*	-10	·	-2
S=c1[nH]c2cc3ccccc3cc2[nH]1	6	1	26*	31	-6	5
c1ccc(-c2noc(-c3ccncc3)n2)nc1	-34	45	1	-2	29	0

Screening results as filed in PubChem.
